High-throughput results (PubChem BioAssay)
PABP FP inh: blocks human PABP binding to poly(A) RNA | hit rate 1% among 290,000 | fluorescence polarization | AID 2014 | P11940 | calls only at 35 µM;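 further: calls also rest on retests at 20 µM and on dose response follow-up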
Target sequence (P11940 whole entry, looked up): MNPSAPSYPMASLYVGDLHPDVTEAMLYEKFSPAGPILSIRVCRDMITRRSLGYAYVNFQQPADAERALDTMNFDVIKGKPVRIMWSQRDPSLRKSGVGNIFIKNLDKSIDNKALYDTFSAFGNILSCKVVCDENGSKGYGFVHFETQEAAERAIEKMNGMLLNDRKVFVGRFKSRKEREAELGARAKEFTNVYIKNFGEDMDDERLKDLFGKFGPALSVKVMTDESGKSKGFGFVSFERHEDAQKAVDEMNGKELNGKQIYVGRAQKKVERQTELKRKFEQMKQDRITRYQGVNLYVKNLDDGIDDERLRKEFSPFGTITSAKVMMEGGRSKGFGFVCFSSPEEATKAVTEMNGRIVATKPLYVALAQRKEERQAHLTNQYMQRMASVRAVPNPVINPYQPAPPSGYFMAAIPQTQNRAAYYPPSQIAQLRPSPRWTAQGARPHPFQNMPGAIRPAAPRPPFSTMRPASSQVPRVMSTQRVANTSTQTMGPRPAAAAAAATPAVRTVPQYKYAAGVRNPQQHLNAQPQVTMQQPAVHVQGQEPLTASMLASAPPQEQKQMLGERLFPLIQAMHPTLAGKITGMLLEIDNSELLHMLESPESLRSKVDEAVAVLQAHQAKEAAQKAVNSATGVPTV
MLLE-PAM2 inh: blocks PAM2 peptide binding to the PABP1 MLLE domain. P11940. AID 588489. inhibition, % at 20 µM. GST-MLLE / FITC-PAM2 fluorescence polarization. hit rate 0.36% among 360,000; in the data active means inhibition above about 35%, passing the limit was not always enough
eIF4H inh: inhibitors of RNA binding by human eIF4H | Q15056 | eIF4H fluorescence polarization binding assay | inhibition, % at 35 µM | hit rate 0.94% among 290,000 | AID 2012;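 further: calls also rest on retests at 20 µM and on dose response follow-up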
PERK inhibitor: human PERK inhibition, primary cell-based screen. CHO PERK-DD fusion, SEAP luminescence translation reporter. inhibition, % at 5.6 µM. hit rate 0.17% among 220,000;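 active means inhibition above the mean inhibition of all tested compounds plus 3 SD, set separately per screening campaign, cut at about 2.9% in these data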;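 further: PERK kinase domain activated by AP20187 dimerizer at 100 nM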
eIF4E-4G inh: inhibitors of eIF4E and eIF4G interaction in translation initiation; TR-FRET eIF4E-eIF4GI(517-606) binding, 2 h; inhibition, % at 21.7 µM; hit rate 0.37% among 220,000;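 active means inhibition above about 30%, limit read from the data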
Hits are given with their value; 0 = inactive; ? = inconclusive; - = not tested or not shown; + = active, no number; ! = not active in a repeat; [ ] = remark or other dose. Shown are actives, neighbours in structure and some others; about 1.6% of the full set was active somewhere. Unless noted, how the calls were made is not given here.

SMILES	PABP FP inh	MLLE-PAM2 inh	eIF4H inh	PERK inhibitor	eIF4E-4G inh
Cn1nc(NC(=O)CC(C)(C)CC(=O)O)c2ccccc21	0	0	0	0	0
CCC(C)n1c(=N)c(C#N)cc2c(=O)n3cc(C)ccc3nc21 (centres undefined)	+	0	58	0	0
O=c1c2c([nH]c3ccccc13)C(=C1CCCC1)CC2	+	0	82.3	0	0
CC(C)CC(=O)N1CCC(N2CCN(c3ccccc3)CC2)CC1	0	0	0	0	50
Cc1nn(C)c2c(=O)c(=O)c2n(C)[nH]1	0	0	0	0	0
FC(F)(F)c1ccccc1NC(=S)Nc1cccc2cnccc12	+	0	94.5	0	0
O=C(c1ncc[nH]1)c1cccs1	0	0	0	0	0
COc1ccc(CNC(=O)CN(Cc2ccc(C)cc2)C(=O)c2csnn2)cc1	0	44.0	0	-	-
ON/C=N/C(=S)Nc1ncc(C(F)(F)F)cc1Cl	0	38	0	0	0
NS(=O)(=O)c1ccc(CCNC(=O)COC(=O)C2CCCN2C(=O)c2cccs2)cc1 (centres undefined)	0	0	0	3.3	0
O=c1c2ccccc2ncn1CCCSc1ccccc1	+	0	106	0	0
CCOC(=O)C1=C(N)n2c(s/c(=C\c3ccco3)c2=O)=C(C(=O)OCC)C1c1ccco1 (centres undefined)	+	0	96.6	0	0
COc1ccccc1NC(=O)N1CCc2[nH]c3ccc(F)cc3c2C1	+	0	102	0	0
O=C(Cc1nnc(NC(=O)c2ccccc2)s1)N/N=C\c1ccc(O)c(O)c1	0	0	58.8	-	-
CCCC(=O)N1CC2(CCC)CN(C(=O)CCC)CC(CCC)(C1)C2=O	0	0	0	0	0
Cc1ccc(NC(=O)C2C3CCCC2C3c2ccccc2)cc1C (centres undefined)	+	0	?	0	0
Cc1ccc2nc3c(cc(C#N)c(=O)n3CC3CCCO3)c(=O)n2c1 (centres undefined)	+	-	32	0	0
Cc1ccc(S(=O)(=O)N2CCSCCSCCSCCSCC2)cc1	-	0	-	-	-
O=C(COC(=O)/C=C/c1ccco1)Nc1ncc(Cl)cc1Cl	+	0	78.9	0	0
COc1cccc(-c2cc(CC3(O)CCN(CCCc4ccccc4)CC3)on2)c1	0	0	0	-	-
Cc1cccc(-n2ccc(=O)c(C(=O)Nc3ccc(S(=O)(=O)Nc4nccc(C)n4)cc3)n2)c1	0	0	0	-	-
CC(=O)Nc1nnc(SCC(=O)NCCOc2ccccc2)s1	+	0	+	0	0
COc1ccc(OC)c(N/C(C)=C/C(=O)c2ccncc2)c1	+	0	?	-	-
O=C(NCc1cccs1)c1cccc2c(-c3ccc(F)c(F)c3)coc12	-	0	-	-	-
N#Cc1c(-c2ccco2)cc(-c2ccccn2)nc1N	+	0	70	0	0
SMILES	PABP FP inh	MLLE-PAM2 inh	eIF4H inh	PERK inhibitor	eIF4E-4G inh
Cc1ccc(S(=O)(=O)NC(CCC(N)=O)C(=O)NCc2ccc3c(c2)OCO3)c(C)c1 (centres undefined)	-	0	-	-	-
COC(=O)C1=C(C)N=c2s/c(=C/c3ccoc3)c(=O)n2C1c1ccccc1 (centres undefined)	+	0	83.0	0	0
Cc1ccc(NC(=S)N2CCCC(CO)C2)c(C)c1 (centres undefined)	0	0	0	0	0
O=C(O)CCCCCN1C(=O)/C(=C\c2cn(-c3ccccc3)nc2-c2cccs2)SC1=S	0	0	0	0	45
Cc1ccc2[nH]c3c(c2c1)CN(C)CC3	0	0	0	0	0
O=C(CN1C(=O)c2ccccc2S1(=O)=O)Nc1ncccn1	-	0	-	-	-
CCC(C)N(C(=O)COC(=O)CSc1ccc([N+](=O)[O-])cc1)C1CCS(=O)(=O)C1 (centres undefined)	0	0	0	-	-
COCCN(C(=O)COC(=O)CCc1c[nH]c2ccccc12)c1c(N)n(Cc2ccccc2)c(=O)[nH]c1=O	-	0	-	-	-
CC1CCN(C(=O)c2ccc3c(Cl)c4c(nc3c2)CCCC4)CC1	0	0	0	0	81.6
Cc1cccc(NS(=O)(=O)c2ccc3[nH]c(=O)oc3c2)c1C	-	0	-	-	-
CN(Cc1ccc(Cl)cc1)C(=O)c1ccccc1SCC(=O)N1CCCC1	-	0	-	-	-
CC(C)(C)c1ccc(C(=O)NC(=S)NCc2ccco2)cc1	0	0	0	-	-
O=C(CCC(=O)OCc1ccc([N+](=O)[O-])cc1Cl)Nc1ccccc1	0	0	0	-	-
O=C(OCc1nc2ccccc2s1)c1ccc([N+](=O)[O-])o1	0	0	0	-	-
COc1ccccc1NC(=O)CSc1nc(N)c(C#N)cc1C#N	0	0	87	0	0
Cn1c(=O)[nH]c(=O)c2c1nc(N1CCCCC1)n2CCCSc1nnnn1-c1ccccc1	+	0	+	0	0
Cc1ccc(NC(=O)c2cccc(NC3=NC4CS(=O)(=O)CC4S3)c2)cc1 (centres undefined)	0	0	0	-	-
Cc1nc(C)c(-c2ccc(SCc3ccccc3F)nn2)s1	0	0	0	-	-
N[C@@H](Cc1cc(I)c(Oc2ccc(O)c(I)c2)c(I)c1)C(=O)O	0	0	0	0	0
C=CCn1c(CSc2ccccc2[N+](=O)[O-])n[nH]c1=S	+	0	84	-	-
COc1ccc(C2(C)NC(=O)N(CC(=O)Nc3c(C)n(C)n(-c4ccccc4)c3=O)C2=O)cc1 (centres undefined)	-	0	-	-	-
O=C(COC(=O)c1ccc2c(c1)OCO2)Nc1nc(-c2ccccc2)cs1	+	0	0	0	0
ON=Cc1cccn1-c1ccccc1	0	0	0	0	0
Cc1ccccc1C1C(C#N)=C2N=C(N)c3c(sc4c3CCCCC4)N2C2=C1C(=O)CCC2 (centres undefined)	+	0	78	0	0
Cn1sccc1=O	-	36.9	-	-	-
SMILES	PABP FP inh	MLLE-PAM2 inh	eIF4H inh	PERK inhibitor	eIF4E-4G inh
CCCCOC(=O)n1c(=S)oc2cc(Cl)ccc21	0	0	0	0	0
O=C(NNS(=O)(=O)c1ccc(F)cc1)C1CCN(Cc2cccc(F)c2)CC1	0	0	0	0	0
CCc1nn(C)c2c(=O)c(=O)c2n(C)[nH]1	+	0	99.4	0	0
O=C(CCCN1C(=O)CCC1=O)Nc1ccccc1F	0	34.4	0	0	0
CN(c1ccc(F)cc1)S(=O)(=O)c1ccc(Cl)c(C(=O)NCc2ccco2)c1	-	0	-	-	-
CCOC(=O)C1CCN(C(=O)COC(=O)CSc2ccc([N+](=O)[O-])cc2)CC1	-	42	-	-	-
CCN(CC)S(=O)(=O)c1ccc2c(c1)N(CC(=O)NCCN1CCOCC1)C(=O)CO2	0	0	0	-	-
Fc1ccc(NC(=S)N2CCCC2)cc1	-	0	-	0	-
Cc1cc(C(=O)COc2cccnc2[N+](=O)[O-])c(C)n1Cc1cccs1	0	0	105.6	0	0
O=C(COC(=O)CCC(NC(=O)OCc1ccccc1)C(=O)OCC(=O)Nc1ccccc1)Nc1ccccc1 (centres undefined)	+	0	0	0	0
CC1=CC2=NC(=O)CC(C)(C(=O)N(CC(=O)NC3CCCC3)c3cc(C)cc(C)c3)N2C=C1 (centres undefined)	0	0	0	0	35
Cc1cc(C)c[n+](-c2[nH]c(=O)sc2/C=N/N=C(\[O-])c2cccnc2)c1	0	36	0	-	-
COc1ccc2c(c1OC)C(=O)N1C2SC[C@H]1C(=O)NC1CCCC1 (some centres undefined)	0	41.1	0	-	-
CC1(C)CC(=O)C/C(=N\NC(=O)Cc2ccccc2)C1	+	0	+	0	0
CC(=O)c1nnn(-c2c(F)cccc2F)c1C	0	0	0	3.1	0
COc1ccc(CNc2nc(S(=O)(=O)c3ccccc3)c(Cl)s2)cc1OC	+	0	53.8	0	0
